Assay outcomes deposited in PubChem by several laboratories.
PrP 5UTR inh: inhibition of PrP 5' UTR reporter expression. 340,000 tested, 0.35% active. cell-based PrP 5' UTR mRNA reporter, plate reader. inhibition, % (test concentration not listed); in the data active means inhibition above about 52%; further: 0 = median of the neutral control wells
PrPC surface inh: inhibitors of human cell surface prion protein PrPC, primary screen, cell-based, TR-FRET; TR-FRET read-out; inhibition, % at 13.8 µM; 370,000 tested, 0.43% active; AID 720596, 2013; in the data active means inhibition above about 24%; further: 0% = median of the test wells and 100% = reference compound wells
BJeLR viability: MLPCN primary cell-based screen for lethality selective to Ras in HRASV12 cells | BJeLR (HRASV12) viability, CellTiter-Glo ATP luminescence, 48 h | inhibition, % (concentration not given with the values) | 300,000 tested, 0.17% active | AID 1554, 2009; in the data active means inhibition above about 50%; inconclusive means no clear call, values can overlap the other calls
PfHsp40 rescue: rescue of yeast from PfHsp40 toxicity, primary screen, S. cerevisiae, ATP luminescence. S. cerevisiae expressing PfHsp40, growth rescue. growth rescue, % at 12.5 µM. 340,000 tested, 0.68% active. AID 504582, 2011; in the data active means growth rescue above about 28%, passing the limit was not always enough; inconclusive means no clear call, values can overlap the other calls;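 further: yeast W303a lacking pdr1 and pdr3 grown in galactose medium; growth measured after three days at 30 °C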
GDH-TPI counter-1: GDH-TPI coupling enzyme inhibitors, primary screen, artefact control for M. tuberculosis FBA inhibitor project, biochemical, absorbance, full deck; GDH-TPI coupled enzyme counterscreen, NADH absorbance; inhibition, % at 4.8 µM; 360,000 tested, 1.2% active; AID 588335, 2011; in the data active means inhibition above about 30%;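 further: 0% = DMSO wells and 100% = wells lacking the enzyme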
FBA Mtb inh: Mtb FBA enzyme inhibitors, primary screen, biochemical, fluorescence, strain H37Rv. Fructose-bisphosphate aldolase (Mycobacterium tuberculosis (strain ATCC 25618 / H37Rv)), …. purified M. tuberculosis FBA, fluorescence read-out. AID 588726, 2011. 360,000 tested, 2.3% active. inhibition, % at 1 µM;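 further: 0% = vehicle and 100% = reference inhibitor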
Target sequence (P9WQA3 whole entry, looked up): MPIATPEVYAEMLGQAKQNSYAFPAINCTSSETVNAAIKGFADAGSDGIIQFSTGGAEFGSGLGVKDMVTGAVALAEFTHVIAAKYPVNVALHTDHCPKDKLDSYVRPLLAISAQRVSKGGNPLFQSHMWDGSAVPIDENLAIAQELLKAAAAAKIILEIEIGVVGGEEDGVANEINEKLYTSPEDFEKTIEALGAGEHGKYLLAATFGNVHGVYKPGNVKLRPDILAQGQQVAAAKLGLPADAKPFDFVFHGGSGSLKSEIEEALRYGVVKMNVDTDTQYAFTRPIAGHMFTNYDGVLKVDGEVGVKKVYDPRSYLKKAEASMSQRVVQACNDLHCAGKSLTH
Mtb FBA confirm: M. tuberculosis aldolase blockers, biochemical, fluorescence, strain H37Rv, confirmation; shares compounds with FBA Mtb inh; purified M. tuberculosis FBA, fluorescence read-out; inhibition, % at 1 µM; 5,600 tested, 78% active; AID 651616, 2012;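 further: 0% = vehicle wells and 100% = reference inhibitor wells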
GDH-TPI counter-2: GDH-TPI coupling enzyme inhibitors, artefact control for M. tuberculosis FBA inhibitor project, biochemical, fluorescence, high throughput. shares compounds with FBA Mtb inh. 5,600 tested, 81% active. inhibition, % at 1 µM. GDH-TPI coupled enzyme counterscreen; in the data active means inhibition above about 10%
* hit, by the source's call; ? = inconclusive; · = not tested or not shown; + = active, no number. In the library only some 4.5% were active in any assay of this set; here they are far more common. Unless noted, no stated cut-off is given here; in the data, active means inhibition above about 27%; inactive means the rest.

SMILES	PrP 5UTR inh	PrPC surface inh	BJeLR viability	PfHsp40 rescue	GDH-TPI counter-1	FBA Mtb inh	Mtb FBA confirm	GDH-TPI counter-2
Fc1cc(F)c(CSc2nnc(-c3cccnc3)n2Cc2ccccc2)cc1F	·	9	·	·	·	·	·	·
Cc1cc2c(c(N)n1)c(=O)oc1ccccc12	-4	8	3	0	18	40*	0	0
O=c1[nH]cccc1-c1nc2cc(Cl)ccc2n1Cc1ccccc1	-22	-2	9	-1	1	77*	5	-2
CC(=O)N(c1ccccc1C)C1CCCC1	-27	-1	-1	1	-6	-3	·	·
O=C1OC(c2ccc(Br)cc2)=N/C1=C\N1CCCCC1	-20	-6	0	1	20	-2	·	·
Cc1c(C)c2c(OCC(=O)NCc3cccnc3)cc3c(c2oc1=O)CCC(C)(C)O3	-19	-5	-3	-2	22	57*	69*	52*
C/C(=N\NC(=O)c1c[nH]c2ccccc12)c1ccccn1	-22	10	25	0	26	1	·	·
CC(=O)O[C@@]12CO[C@@H]1C[C@@H](O)[C@@]1(C)C(=O)[C@H](O)C3=C(C)[C@@H](OC(=O)[C@H](O)[C@@H](NC(=O)c4ccccc4)c4ccccc4)C[C@@](O)([C@@H](OC(=O)c4ccccc4)C12)C3(C)C (stereo not given in full)	21	7	34	1	-8	-2	·	·
CCOC(=O)COc1c(-c2ccc(OC)cc2)oc2ccccc2c1=O	-11	-1	2	0	43*	68*	+	+
Cc1ccnc(SCc2cc(=O)c(OC(=O)c3ccc([N+](=O)[O-])cc3)co2)n1	·	-13	·	·	·	·	·	·
Nc1c(Cl)cc(Cl)cc1C(=O)OCC(=O)N1CCOCC1	-33	-4	1	-1	4	101*	+	+
CCc1cc(=O)oc2cc(C)cc(OCC(=O)NCc3ccccn3)c12	1	11	-4	-1	0	84*	196*	144*
CC(Oc1ccc2c3c(c(=O)oc2c1)CCCC3)C(=O)NC1CC(C)(C)NC(C)(C)C1 (stereo not given)	4	-3	4	0	-5	64*	+	182*
Cc1ccccc1-n1sc2cc(F)ccc2c1=O	6	-6	·	1	-1	3	·	·
Oc1ccc(-c2nc3ccccn3c2NCc2ccco2)cc1	-28	-4	7	-2	12	52*	70*	55*
COc1ccccc1NC(=O)C1=C(C)N(c2ccccc2)C(=S)NC1c1cccc(C(F)(F)F)c1 (stereo not given)	-15	7	-4	0	4	0	·	·
CCOC(=O)CCc1c(C)c2ccc(OCC(=O)N(CC)CC)c(C)c2oc1=O	-22	-1	4	0	0	76*	18	20*
COc1ccccc1CCNC(=O)c1cc(C2CC2)nc2c1cnn2C(C)C	-19	6	·	5	-3	-1	·	·
COc1cc(F)ccc1Oc1cccc2c1S(=O)(=O)N([C@H](C)c1ccccc1)C[C@@H](COCc1ccccc1)O2	·	1	·	·	·	·	·	·
Nc1cc(Cl)ccc1C(=O)OCC(=O)NC1CCS(=O)(=O)C1 (stereo not given)	-5	-2	-4	0	12	52*	170*	158*
CCc1c(C)nc2cc(-c3ccc(OC)cc3)[nH]n2c1=O	-44	5	-3	1	11	35*	+	+
C[C@H](CCCCC1(C)OCCO1)CCC(=O)N(c1ccccc1)c1ccccc1	·	0	·	·	·	·	·	·
COc1ccc(-c2cc(=O)c3cc(OC)c(OC)cc3[nH]2)cc1	-29	8	6	-2	19	58*	66*	59*
O=C1C(=O)N(CCO)C(c2ccccc2)/C1=C(\O)c1ccccc1 (stereo not given)	-9	-11	-1	0	28	1	·	·
O=C(CN1C(=O)c2ccccc2S1(=O)=O)NCCc1ccc(F)cc1	-24	-5	·	1	-6	2	·	·
SMILES	PrP 5UTR inh	PrPC surface inh	BJeLR viability	PfHsp40 rescue	GDH-TPI counter-1	FBA Mtb inh	Mtb FBA confirm	GDH-TPI counter-2
COc1ccc(OC)c(N(C)S(=O)(=O)c2cc3c(cc2C)NC(=O)CO3)c1	-53	-2	6	-1	5	2	·	·
Cc1nc(Nc2ccncc2)c2oc3ccccc3c2n1	-6	-5	0	0	33*	35*	161*	136*
Fc1ccccc1-c1n[nH]c(=S)n1N=Cc1ccc(OCc2ccccc2)cc1	·	5	·	·	·	·	·	·
COc1ccc(S(=O)(=O)N2CCN(C(=O)CSc3nc4ccccc4nc3N3CCCCC3)CC2)cc1	·	7	·	·	·	·	·	·
COc1ccc(N2CCN(CCCNC(=O)C(=O)c3c(C)n(C)c4ccccc34)CC2)cc1	-3	-7	0	0	13	-1	·	·
COc1ccc(-c2cc(=O)c3cc(F)ccc3[nH]2)cc1	-3	5	1	0	-2	31*	126*	98*
Cc1c(C)c2ccc(OC(C)C(=O)N3CC[C@@]4(O)CCCC[C@H]4C3)cc2oc1=O (stereo not given in full)	5	-9	-5	1	16	96*	+	+
O=C(O)CNc1nc(-c2ccccc2)nc2c1oc1ccccc12	-11	5	6	0	-8	1	·	·
Cc1ccccc1-c1nc(C#N)c(N2CCC(C)CC2)o1	-18	-6	2	3	12	48*	51*	46*
Fc1ccc(-c2cc3nc(-c4ccccc4)cc(N4CCN(CCN5CCOCC5)CC4)n3n2)cc1	-8	0	3	4	11	49*	90*	72*
COc1cc(C(=O)Nc2cccc(-c3nc4ccccc4o3)c2C)cc(OC)c1OC	-16	-1	10	0	-13	-5	·	·
NC(=O)c1c(NC(=O)C(=O)N2CCOCC2)sc2c1CCCC2	-12	-7	7	0	20	-4	·	·
COc1ccc(-n2c(C)cc3cc(OC(C)=O)ccc32)cc1	-4	-1	7	3	5	58*	68*	49*
Clc1ccccc1-c1nnc2sc(-c3ccc4c(c3)OCO4)nn12	-37	4	-23	0	10	28*	+	+
